# Laboratory results taken from PubChem BioAssay AID1259400 (National Center for Advancing Translational Sciences (NCATS), 2018).
# Values joined by “and” are separate entries in the source; they are usually repeats but may differ in a detail not shown here. Equal values may be shown once. The campaign covered roughly 350,000 compounds. About 2,100 (0.6%) were called active. Another 1% or so got no clear call; they are omitted.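 Rule for the calls: active = activity change of -60% or lower, but not beyond a set lower limit; inconclusive = change between -60% and -40%, or beyond the set limit; inactive = change above -40%.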 Many of the other results were omitted from the sample, so actives are more common in it than they were. More than one record can exist for a structure, and the calls need not agree.
# Target: Relaxin receptor 1 (Homo sapiens) (UniProt Q9HBX9)
# Sequence (Q9HBX9 whole entry, looked up): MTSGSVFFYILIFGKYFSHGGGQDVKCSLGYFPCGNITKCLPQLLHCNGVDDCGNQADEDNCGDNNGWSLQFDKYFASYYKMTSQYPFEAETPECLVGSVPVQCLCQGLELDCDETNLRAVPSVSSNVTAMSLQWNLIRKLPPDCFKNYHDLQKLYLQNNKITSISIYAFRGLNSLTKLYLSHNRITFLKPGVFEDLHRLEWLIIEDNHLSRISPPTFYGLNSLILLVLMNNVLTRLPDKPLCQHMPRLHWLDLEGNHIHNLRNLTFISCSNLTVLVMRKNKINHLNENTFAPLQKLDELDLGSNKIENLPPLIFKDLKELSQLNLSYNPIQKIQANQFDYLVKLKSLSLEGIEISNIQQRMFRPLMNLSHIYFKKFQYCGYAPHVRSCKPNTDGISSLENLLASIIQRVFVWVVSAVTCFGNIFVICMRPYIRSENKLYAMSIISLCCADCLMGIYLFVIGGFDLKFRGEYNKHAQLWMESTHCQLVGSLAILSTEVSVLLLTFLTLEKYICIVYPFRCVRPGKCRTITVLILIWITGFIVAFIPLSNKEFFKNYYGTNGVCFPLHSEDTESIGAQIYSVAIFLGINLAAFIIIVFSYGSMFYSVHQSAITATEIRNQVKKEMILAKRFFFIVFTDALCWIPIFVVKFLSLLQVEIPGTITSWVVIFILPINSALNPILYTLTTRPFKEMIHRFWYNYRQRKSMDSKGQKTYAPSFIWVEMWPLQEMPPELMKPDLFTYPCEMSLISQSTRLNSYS
# Test: qHTS Assay for Antagonists of the Relaxin Receptor RXFP1
# Conditions: HEK293-RXFP1, relaxin-stimulated cAMP HTRF, 30 min; at 57.5 µM; stronger effect = lower value
# % is set by controls: 0 for no effect and ±100 for the full control effect.
row,SMILES,"activity change, negative = inhibition"
1,Nc1nonc1-n1nnc(C(=O)N/N=C\c2ccncc2)c1CN1CCCCC1,7.31% (inactive)
2,O=C(CCl)Nc1cccc(CP(=O)(c2ccccc2)c2ccccc2)c1,-12.2% (inactive)
3,O=C(Nc1ccncc1)c1ccccc1[N+](=O)[O-],11.1% (inactive)
4,COc1ccc(NC(=O)CSc2nccn2C2CCCC2)cc1OC,6.9% (inactive)
5,COc1ccc(C(=O)NC2CCCc3c2cnn3-c2cccc(C)c2C)c(OC)n1 (configuration not stated),-116% (active)
6,Cc1ccc(CCNC(=O)c2nnc(Cc3cccc(F)c3)o2)cc1,-3.15% (inactive)
7,CCOC(=O)c1cnc2c(C)cc(C)cc2c1Nc1ccc(N2CCOCC2)cc1,-5% (inactive)
8,C=CCC(C(=O)c1ccccc1)[N+](C)(C)CC=C (configuration not stated),-82.2% (active)
9,CSc1ccccc1NC(=O)CCS(=O)(=O)c1nc(-c2cccs2)cc(C(F)(F)F)n1,0.767% (inactive)
10,CN(C)c1cccc(C(=O)Nc2nc3ccc(S(=O)(=O)NC(C)(C)C)cc3s2)c1,1.26% (inactive)
11,Cc1cccc(NC(=O)Nc2ccc3c(c2)OCO3)n1,6.53% (inactive)
12,N#CCSc1nc2c(c(=O)n1Cc1ccccc1)C1(CCCC1)Cc1ccccc1-2,-9.93% (inactive)
13,Cc1nc(SCC(=O)Nc2ccc(C(=O)O)cc2)n[nH]1,-9% (inactive)
14,Cn1cnnc1SCC(=O)Nc1ccc(N2CCOCC2)cc1,-11.8% (inactive)
15,CCOc1ccc(Nc2ncnc3scc(-c4ccc(OC)cc4)c23)cc1,-16.5% (inactive)
16,CC(C)OCC(O)CN1CCN(C(c2ccccc2)c2ccccc2)CC1 (configuration not stated),-2.44% (inactive)
17,CCOC(=O)C1Cn2c(nc3c(c2=O)C(C)(CC)Cc2ccccc2-3)S1 (configuration not stated),-6.89% (inactive)
18,CCC(Sc1nc2n[nH]c(C)c2c(=N)n1-c1ccccc1Cl)C(=O)N(CC)CC (configuration not stated),-33.6% (inactive)
19,Cc1ccccc1CN1C(=O)c2ccccc2Sc2ccc(C(=O)NCCCN3CCOCC3)cc21,-22.1% (inactive) and -63.9% (active)
20,Cc1ccc(-c2cc(C(=O)Oc3ccccc3Cl)no2)cc1C,-12.2% (inactive)
21,Cc1[nH]c2ccccc2c1C(=O)COC(=O)c1c(-c2ccccc2)noc1C,-27.9% (inactive)
22,CCOc1cccc2c1N[C@@H](c1ccc(C(=O)O)cc1)[C@H]1CC=C[C@@H]21,-4.8% (inactive)
23,O=C(N/N=C/C=C/c1ccco1)c1cccs1,-79.6% (active)
24,NC(=O)COc1ccc(/C=N/NC(=O)C2CCCN2S(=O)(=O)c2ccc(Cl)cc2)cc1 (configuration not stated),-2.72% (inactive)

row,SMILES,"activity change, negative = inhibition"
1,O=[N+]([O-])/C=C/c1ccc2c(ccn2Cc2ccccc2)c1,-93.7% (active)
2,CC(=O)C1=C(C)NC(C)=C(C(C)=O)C1c1cn(-c2ccccc2)nc1-c1cccs1,-18.3% (inactive)
3,CCN1CCC2(CC1)N=C(c1ccc(F)cc1)C(=S)N2C(=O)c1ccc(C)cc1,8.98% (inactive)
4,Cc1ccc(Nc2c(-c3ccc(Cl)cc3)nc3sccn23)c(C)c1,-23.7% (inactive)
5,COc1ccc(OC)c(CNC(=O)CN2C(=O)CCn3nc(-c4cn(C)c5ccccc45)cc32)c1,-2.73% (inactive)
6,CC1(C)CC(N2CCN(C(c3ccccc3)c3ccccc3)CC2)=CC(=[N+]2CCCCC2)C1,-86.5% (active)
7,Cc1sc(C2C(C#N)=C(N)N(c3cccc(Cl)c3)C3=C2C(=O)CCC3)cc1CN1CCOCC1 (configuration not stated),-18.6% (inactive)
8,Cc1ccc2nsnc2c1NC(=O)c1ccccc1[N+](=O)[O-],-9.18% (inactive)
9,Cc1ccc(-n2nc(C)c(/C=N/NC(=O)c3cccs3)c2Cl)cc1,-17.6% (inactive)
10,O=C(N/N=C\C1CC=CCC1)c1ccc(Br)o1 (configuration not stated),0.253% (inactive)
11,CCOc1ccc(N(C(=O)c2snc(C(N)=O)c2N)C(C(=O)NCC2CCCO2)c2c[nH]c3ccccc23)cc1 (configuration not stated),-6.04% (inactive)
12,COc1ccc(Cl)cc1N(CC(=O)N/N=C/c1ccc(OCC(N)=O)cc1)S(C)(=O)=O,-77.6% (active)
13,Clc1ccc(CSc2nncn3c2cc2occc23)cc1,-27.8% (inactive)
14,COc1ccc(CCC(=O)NCCc2csc(-c3ccc(Cl)cc3)n2)cc1,-21.7% (inactive)
15,Cc1cccc(NC(=O)Cn2cc(S(=O)(=O)Cc3ccccc3Cl)c3ccccc32)c1,-19.7% (inactive)
16,CCCc1c2oc(C(=O)O)cc(=O)c2cc2c(=O)cc(C(=O)O)n(CC)c12,-5.22% (inactive)
17,O=C(NNc1nc(N2CCCC2)nc(N2CCCC2)n1)c1ccccc1,-63.3% (active)
18,CCOC(=O)c1c(S(=O)(=O)NCC(=O)Nc2ccc(Cl)c(C(F)(F)F)c2)c(C)n(C)c1C,-8.26% (inactive)
19,COc1cc(/C=C2/C(=O)NN(c3ccc(F)cc3)C2=O)cc([N+](=O)[O-])c1O,-12.2% (inactive)
20,COC(=O)c1ccccc1NC(=O)C(Cc1ccccc1)N1Cc2ccccc2C1=O (configuration not stated),-13.9% (inactive)
21,O=C(N/N=C/c1ccco1)c1csc2c1CCCC2,-11.1% (inactive)
22,CCCC(=O)O[C@]1(C(=O)COC(=O)CC)CC[C@@H]2[C@@H]3CCC4=CC(=O)CC[C@]4(C)[C@H]3[C@@H](O)C[C@@]21C,-16.1% (inactive)
23,CCCn1c2ccccc2c2cnn(CC(=O)N3CCCC(C(=O)OCC)C3)c(=O)c21 (configuration not stated),3.38% (inactive)
24,O=C(CN1CCN(c2ccc(Cl)cc2)CC1)c1ccccc1,6.85% (inactive)

row,SMILES,"activity change, negative = inhibition"
1,CCOCC(=O)NCc1ccc2c(c1)cc(C)n2C,-74.1% (active)
2,O=C(CCOc1ccccc1)N(Cc1cccnc1)c1nc2ccc(Cl)cc2s1,0.968% (inactive)
3,Cc1ccc(Nc2c(-c3ccc(N(C)C)cc3)nc3nc[nH]n23)cc1,-4.77% (inactive)
4,Cc1ccc(C(C(=O)NCC2CCCO2)N(C(=O)c2snc(C(N)=O)c2N)c2ccc(C(C)C)cc2)o1 (configuration not stated),-74% (active)
5,Cc1ccc(Cn2c(=O)n(Cc3nc(-c4ccccc4)no3)c(=O)c3cc4c(cc32)OCO4)cc1,15.5% (inactive)
6,COC(=O)c1c(C)c(C)nc(N)c1C#N,9.32% (inactive)
7,COCCCN1CCC(NC(=O)c2cc(Cl)c(N)c3c2OCC3)CC1,-9.44% (inactive)
8,CCOC(=O)c1c(C)oc2nc(C)nc(N3CCN(c4ccc(OC)cc4)CC3)c12,-3.52% (inactive)
9,Cc1ccc(N=C2NC(=O)/C(=C/C=C/c3ccco3)S2)cc1C,-82.4% (active)
10,CCCN(CCC)CCNC(=O)c1ccc2c(c1)NC(=O)C(CS(=O)(=O)Cc1cccc(Br)c1)N2 (configuration not stated),-10.4% (inactive)
11,CCc1nc2ccc(C(=O)N3CCN(c4cc(Cl)ccc4C)CC3)cc2nc1CC,-64.4% (active)
12,CCOC(=O)c1c(NC(=O)CSc2nnc(Cc3csc(N)n3)n2C)sc(C)c1C,-1.84% (inactive)
13,CCCCNC(=O)c1cc(-c2ccc(Cl)c(Cl)c2)on1,-6.36% (inactive)
14,Cc1ccc(SCc2c(C(=O)N/N=C/c3cccnc3)nnn2-c2nonc2N)cc1,-106% (active)
15,O=C(CSc1nccn1C1CCCC1)Nc1cc(C(F)(F)F)ccc1Cl,-72.3% (active)
16,COc1ccc(CCNC(=O)c2c3c(nc4ccccc24)C(=O)N(C2CCCCC2)C3)cc1OC,-34% (inactive)
17,Cc1ccc(NC(=O)c2ccco2)cc1,-9.99% (inactive)
18,CC(C)Cn1c(=O)c2ccccc2n2c(-c3cccc(Cl)c3)nnc12,-13.9% (inactive)
19,COC(=O)[C@@H]1CC2=CC(=O)CC[C@]2(C)[C@@]23O[C@@H]2C[C@@]2(C)[C@@H](CC[C@@]24CCC(=O)O4)[C@H]13,12.2% (inactive)
20,Cc1cccc(Nc2cc(C)nc(-n3nc(C)cc3C)n2)c1,-6.69% (inactive)
21,O=c1cnnc(Nc2ccccc2)[nH]1,9% (inactive)
22,Cc1ccc(-n2ncc3c2CCCC3NC(=O)c2cnccn2)cc1C (configuration not stated),-3.03% (inactive)
23,CC(C)N(C(=O)CSc1nnc(NC2CC2)s1)c1ccccc1,-4.86% (inactive)
24,Cc1ccc(-c2nc3cccc(C)n3c2Nc2ccc3c(c2)OCCO3)cc1,3.27% (inactive)
